From PubChem BioAssay (NCATS)
Values joined by “and” are separate entries in the source; they are usually repeats but may differ in a detail not shown here. Equal values may be shown once. Values without a mark were called inactive. Inconclusive results are not listed. A call without a number means that no potency is given here. Active and inactive are the calls of the source. Unless noted, calls follow the shape of the dose curve; as a rule, active = well fitted curve in the direction sought with a large enough effect; inconclusive = small, poorly fitted or top-dose-only effect, or another doubt; inactive = no such curve, though single readings can be large; an effect the other way counts as inactive or inconclusive.

Legend:
[1] = biological target: Androgen receptor (Homo sapiens) (UniProt P10275); assay: qHTS assay for small molecule agonists of androgen receptor signaling (AID 588515; active = well fitted curve in the direction sought with a large enough effect in the signal ratio, with a control signal flat; the % refers to the signal ratio); conditions: AR-UAS-bla HEK293, beta-lactamase ratio, agonist 16 h; stronger effect = higher value
Method in brief: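 Stimulation of an AR-responsive β-lactamase reporter in GripTite HEK293 cells was measured after 16 h compound exposure at 37 °C, via CCF4 fluorescence after 2 h RT. EC50 from Hill fits, normalized to R1881 at 30 nM.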

[2] = biological target: Peroxisome proliferator-activated receptor delta (Homo sapiens) (UniProt Q03181); assay: qHTS assay for small molecule antagonists of peroxisome proliferator-activated receptor delta signaling (AID 588535; active = well fitted inhibition curve with a large enough effect in the signal ratio, with a control signal flat, not every such curve was filed as active; the % refers to the signal ratio); conditions: HEK293T PPARd-UAS-bla, beta-lactamase FRET ratio, 18 h; series mostly up to 76.7 µM
Method in brief: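 Beta-lactamase reporter read-out (405 nm excitation, 460/530 nm emission) after CCF4 loading for 2 hrs at RT. HEK293T PPAR-delta-UAS-bla cells, 2% charcoal/dextran FBS, compounds for 18 hrs at 37 C. Hill fit gave IC50 and efficacy.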

[3] = biological target: Androgen receptor (Homo sapiens) (UniProt P10275); assay: qHTS assay for small molecule antagonists of androgen receptor signaling (AID 588516; active = well fitted curve in the direction sought with a large enough effect in the signal ratio, with a control signal flat, not every such curve was filed as active; the % refers to the signal ratio); conditions: AR-UAS-bla HEK293, beta-lactamase ratio, antagonist mode, 16 h; series mostly up to 76.8 µM
Method in brief: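 Antagonist-mode qHTS: inhibition of R1881 (10 nM)-driven beta-lactamase expression in GripTite HEK 293 cells is measured after 16 h; values are Hill-derived IC50s normalized between R1881 and DMSO wells.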

[4] = biological target: Cytochrome P450 3A4 (Homo sapiens) (UniProt P08684); assay: qHTS Assay for Activators of Cytochrome P450 3A4 (AID 885); conditions: recombinant CYP3A4, Luciferin-PPXE luminescence, 60 min; series mostly up to 11.4 µM; also: nearly all actives have a fitted effect of over 65% in size; also: potency is read from the fitted curve at half-maximal effect
Method in brief: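 Luminescent readout of luciferin formed from 25 uM Luciferin-PPXE (KM level) by 20 nM CYP3A4 in 200 mM KPO4, with 60 min NADPH-driven reaction at room temperature after 10 min compound exposure. Ketoconazole (57 uM) defined 100% inhibition.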

[5] = biological target: DNA dC->dU-editing enzyme APOBEC-3G (Homo sapiens) (UniProt Q9HC16); assay: qHTS for inhibitors of Vif-A3G interactions: Validation (AID 588379); conditions: Vif-A3G protein interaction assay; series mostly up to 46.1 µM
Method in brief: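 Yellow fluorescence (Ex 488, Em 500-530) of Vif-coexpressing HeLa A3G-eYFP cells, scanned by Acumen cytometer, reports blocked A3G degradation. Cells plated at 700/well overnight at 37 deg C before compound addition, then a further overnight compound incubation at 37 deg C.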

[6] = biological target: ATP-dependent 6-phosphofructokinase (Trypanosoma brucei brucei) (UniProt O15648); assay: qHTS Assay to Find Inhibitors of T. brucei phosphofructokinase: hit validation (AID 492961); conditions: T. brucei PFK, ADP-Glo luminescence; series mostly up to 51.4 µM
Method in brief: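 Luminescence from ADP-Glo reports ADP generated as T. brucei PFK (1.25 nM) phosphorylates 0.5 mM fructose-6-phosphate using 0.1 mM ATP. Reactions ran 45 min at room temperature, pH 8.0.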

[7] = test system: CP185; assay: qHTS profiling for inhibitors of Plasmodium falciparum proliferation (AID 504749); also: nearly all actives have a fitted effect of over 60% in size; conditions: P. falciparum in erythrocytes, SYBR Green DNA, 72 h; series mostly up to 28.7 µM
Method in brief: (§1)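 SYBR Green fluorescence (ex 485 nm, em 535 nm) reports parasite DNA after 72 h compound exposure of infected red cells at 0.3% parasitemia, 2.5% hematocrit; signal normalized to 0.29 uM artemisinin and vehicle wells.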

[8] = test system: CP191; assay: as above; conditions: P. falciparum in erythrocytes, SYBR Green DNA, 72 h; series mostly up to 28.7 µM
Method in brief: as §1

[9] = test system: CP192; assay: as above; conditions: P. falciparum in erythrocytes, SYBR Green DNA, 72 h; series mostly up to 28.7 µM
Method in brief: as §1

[10] = test system: CP194; assay: as above; conditions: P. falciparum in erythrocytes, SYBR Green DNA, 72 h; series mostly up to 28.7 µM
Method in brief: as §1

[11] = test system: CP201; assay: as above; conditions: P. falciparum in erythrocytes, SYBR Green DNA, 72 h; series mostly up to 28.7 µM
Method in brief: as §1

[12] = test system: CP203; assay: as above; conditions: P. falciparum in erythrocytes, SYBR Green DNA, 72 h; series mostly up to 28.7 µM
Method in brief: as §1

[13] = test system: DFO2036; assay: as above; conditions: P. falciparum in erythrocytes, SYBR Green DNA, 72 h; series mostly up to 28.7 µM
Method in brief: as §1

[14] = test system: DIV30; assay: as above; conditions: P. falciparum in erythrocytes, SYBR Green DNA, 72 h; series mostly up to 28.7 µM
Method in brief: as §1

[15] = test system: P94_40; assay: as above; conditions: P. falciparum in erythrocytes, SYBR Green DNA, 72 h; series mostly up to 28.7 µM
Method in brief: as §1

[16] = test system: PC49; assay: as above; conditions: P. falciparum in erythrocytes, SYBR Green DNA, 72 h; series mostly up to 28.7 µM
Method in brief: as §1

[17] = test system: TAB113; assay: as above; conditions: P. falciparum in erythrocytes, SYBR Green DNA, 72 h; series mostly up to 28.7 µM
Method in brief: as §1

Cytochrome P450 3A4 (Homo sapiens), sequence (P08684 whole entry, looked up): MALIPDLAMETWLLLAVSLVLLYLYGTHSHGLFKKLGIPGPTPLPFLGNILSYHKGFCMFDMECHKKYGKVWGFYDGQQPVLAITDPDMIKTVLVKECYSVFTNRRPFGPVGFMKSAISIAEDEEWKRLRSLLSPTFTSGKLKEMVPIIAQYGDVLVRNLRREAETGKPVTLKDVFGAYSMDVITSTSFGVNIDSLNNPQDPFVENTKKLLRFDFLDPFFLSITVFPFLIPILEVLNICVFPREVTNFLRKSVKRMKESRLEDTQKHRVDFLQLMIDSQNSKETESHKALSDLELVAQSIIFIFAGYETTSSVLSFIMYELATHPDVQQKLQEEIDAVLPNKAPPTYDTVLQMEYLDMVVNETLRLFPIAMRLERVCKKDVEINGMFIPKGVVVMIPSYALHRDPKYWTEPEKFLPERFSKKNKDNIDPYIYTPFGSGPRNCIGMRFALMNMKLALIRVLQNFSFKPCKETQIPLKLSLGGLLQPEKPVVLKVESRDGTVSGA
Androgen receptor (Homo sapiens), sequence (P10275 whole entry, looked up): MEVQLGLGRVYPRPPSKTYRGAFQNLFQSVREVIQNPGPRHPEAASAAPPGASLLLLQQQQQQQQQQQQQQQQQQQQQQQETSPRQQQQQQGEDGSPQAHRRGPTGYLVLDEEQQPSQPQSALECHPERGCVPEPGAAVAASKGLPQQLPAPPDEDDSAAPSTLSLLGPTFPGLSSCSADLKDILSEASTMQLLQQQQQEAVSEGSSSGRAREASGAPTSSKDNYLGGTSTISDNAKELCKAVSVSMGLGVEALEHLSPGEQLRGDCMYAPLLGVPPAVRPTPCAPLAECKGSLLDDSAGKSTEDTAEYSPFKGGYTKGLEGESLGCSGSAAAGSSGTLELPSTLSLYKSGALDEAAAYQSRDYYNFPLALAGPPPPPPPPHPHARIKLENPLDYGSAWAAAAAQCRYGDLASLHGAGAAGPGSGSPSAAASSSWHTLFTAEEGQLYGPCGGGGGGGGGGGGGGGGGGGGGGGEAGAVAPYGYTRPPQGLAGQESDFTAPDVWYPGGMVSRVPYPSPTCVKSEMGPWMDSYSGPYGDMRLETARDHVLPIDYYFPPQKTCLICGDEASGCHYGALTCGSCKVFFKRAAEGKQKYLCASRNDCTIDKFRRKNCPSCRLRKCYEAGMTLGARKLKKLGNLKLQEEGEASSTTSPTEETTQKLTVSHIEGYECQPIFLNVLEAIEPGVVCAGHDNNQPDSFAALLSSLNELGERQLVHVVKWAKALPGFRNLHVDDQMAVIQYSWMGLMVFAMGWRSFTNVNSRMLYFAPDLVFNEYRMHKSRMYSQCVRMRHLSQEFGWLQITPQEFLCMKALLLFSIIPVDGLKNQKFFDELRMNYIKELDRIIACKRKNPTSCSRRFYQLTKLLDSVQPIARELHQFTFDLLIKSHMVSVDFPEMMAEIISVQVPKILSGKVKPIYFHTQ
Peroxisome proliferator-activated receptor delta (Homo sapiens), sequence (Q03181 whole entry, looked up): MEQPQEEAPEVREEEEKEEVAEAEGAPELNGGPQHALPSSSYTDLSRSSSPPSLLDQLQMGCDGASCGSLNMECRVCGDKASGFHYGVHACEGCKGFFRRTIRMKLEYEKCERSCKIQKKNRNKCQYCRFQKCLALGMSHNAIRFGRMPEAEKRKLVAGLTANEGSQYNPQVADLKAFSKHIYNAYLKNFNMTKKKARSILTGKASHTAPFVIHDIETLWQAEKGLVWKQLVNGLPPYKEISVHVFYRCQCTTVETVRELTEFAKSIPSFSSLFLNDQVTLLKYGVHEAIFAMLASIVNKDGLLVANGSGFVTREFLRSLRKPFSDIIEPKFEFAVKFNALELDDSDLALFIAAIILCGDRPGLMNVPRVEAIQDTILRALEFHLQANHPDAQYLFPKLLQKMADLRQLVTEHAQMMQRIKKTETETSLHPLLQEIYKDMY
ATP-dependent 6-phosphofructokinase (Trypanosoma brucei brucei), sequence (O15648 whole entry, looked up): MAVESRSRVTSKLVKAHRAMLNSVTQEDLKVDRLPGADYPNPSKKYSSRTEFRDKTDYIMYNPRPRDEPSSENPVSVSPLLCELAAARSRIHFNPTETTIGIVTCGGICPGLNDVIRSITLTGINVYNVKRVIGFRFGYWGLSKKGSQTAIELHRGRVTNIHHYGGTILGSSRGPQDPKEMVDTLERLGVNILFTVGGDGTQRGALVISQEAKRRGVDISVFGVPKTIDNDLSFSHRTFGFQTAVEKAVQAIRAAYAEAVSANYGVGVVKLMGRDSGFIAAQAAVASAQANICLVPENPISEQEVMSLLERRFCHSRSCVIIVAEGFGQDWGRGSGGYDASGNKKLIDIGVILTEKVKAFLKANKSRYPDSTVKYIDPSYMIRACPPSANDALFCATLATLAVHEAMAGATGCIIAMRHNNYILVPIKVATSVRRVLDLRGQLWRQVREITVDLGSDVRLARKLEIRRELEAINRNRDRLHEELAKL
DNA dC->dU-editing enzyme APOBEC-3G (Homo sapiens), sequence (Q9HC16 whole entry, looked up): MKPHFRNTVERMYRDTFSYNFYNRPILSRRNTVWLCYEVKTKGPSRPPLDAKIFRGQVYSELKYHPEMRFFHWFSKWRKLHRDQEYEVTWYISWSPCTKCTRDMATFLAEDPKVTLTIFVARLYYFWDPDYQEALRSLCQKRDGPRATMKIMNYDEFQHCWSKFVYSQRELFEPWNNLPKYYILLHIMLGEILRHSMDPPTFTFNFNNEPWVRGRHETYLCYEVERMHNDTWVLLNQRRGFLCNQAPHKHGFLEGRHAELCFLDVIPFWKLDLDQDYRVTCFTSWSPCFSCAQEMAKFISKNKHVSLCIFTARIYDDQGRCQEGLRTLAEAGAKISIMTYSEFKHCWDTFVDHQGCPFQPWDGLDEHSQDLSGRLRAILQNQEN

CCC(Cl)CC(Cl)C(Cl)C(Cl)C(Cl)C(C)Cl (configuration not stated)
activation [1]: -4.22%

CC(C)S
outcome [2]: inactive

Cc1ccc2ccc3cccc4ccc1c2c34
outcome [2]: inactive

c1ccc2ncccc2c1
outcome [2]: inactive

Nc1cc([N+](=O)[O-])ccc1O
activation [1]: -20.1% | outcome [3]: inactive | outcome [2]: inactive

COc1ccc(C)cc1N
activation [1]: 1.38%

CCNC(=S)NCC
Potency [4]: inactive

O=[N+]([O-])c1cccc(I)c1
outcome [2]: inactive

c1cc2c3c(c1)ccc1cccc(c13)C2
Potency [4]: inactive

C/C(Cl)=C/CCl
activation [1]: 10.2% | outcome [3]: inactive | outcome [2]: inactive

C1CCCNCC1
outcome [2]: inactive

CC(=O)OC1CC(C)OC(C)O1 (configuration not stated)
outcome [2]: inactive

OCC(CBr)(CBr)CBr
outcome [2]: inactive

Oc1c(Cl)cc(Cl)c(Cl)c1Cl
outcome [2]: inactive

COc1ccc(C(=O)Nc2ccccc2)cc1[N+](=O)[O-]
Potency [4]: inactive

C=Cc1cccc(C)c1
outcome [2]: inactive

Cc1ccc(N)cc1[N+](=O)[O-]
outcome [3]: inactive

c1ccc(CSCc2ccccc2)cc1
outcome [2]: inactive

COc1cc(-c2ccc(N=C=O)c(OC)c2)ccc1N=C=O
Potency [4]: inactive

c1ccc2c(c1)ccc1ccccc12
activation [1]: -2.75% and -0.0415% | outcome [3]: inactive | outcome [2]: inactive

Cc1ccc(C(=O)O)cc1[N+](=O)[O-]
activation [1]: 6.4% | outcome [3]: inactive

C/C=C1/C(=O)C[C@H]2[C@@H]3CCC4=CC(=O)CC[C@]4(C)[C@H]3CC[C@]12C
Potency [4]: 1 µM (active)

CCCCCCCCC1CO1 (configuration not stated)
activation [1]: 13.4% | outcome [3]: inactive

CCc1ccc(C(c2ccc(CC)cc2)C(Cl)Cl)cc1
activation [1]: -10.8%

CC(=O)OC(C(=O)c1ccccc1)c1ccccc1 (configuration not stated)
activation [1]: -5.55%

Nc1ccc(N=Nc2ccccc2)c(N)c1
Potency [4]: inactive

Nc1ccc2c(c1)C(=O)c1ccccc1C2=O
Potency [4]: inactive | outcome [2]: inactive

Cc1cc(=O)oc2cc(O)cc(O)c12
Potency [4]: inactive

Nc1ccc(-c2ccc(N)c(O)c2)cc1O
activation [1]: 4.81%

O=C(Cl)c1ccc([N+](=O)[O-])cc1
activation [1]: 25.7% | outcome [3]: inactive | outcome [2]: inactive

O=C(O)/C=C/c1ccc(/C=C/C(=O)O)cc1
activation [1]: -7.2%

C=CC(C)(O)CCCC(C)CCCC(C)CCCC(C)C (configuration not stated)
Potency [4]: inactive | outcome [5]: inactive

C=C1CC[C@H](O)C/C1=C/C=C1\CCC[C@]2(C)[C@@H]([C@H](C)CCCC(C)C)CC[C@@H]12
Potency [4]: inactive | outcome [6]: inactive | Potency [7]: inactive | Potency [8]: inactive | Potency [9]: inactive | Potency [10]: inactive | Potency [11]: inactive | Potency [12]: inactive | Potency [13]: inactive | Potency [14]: inactive | Potency [15]: inactive | Potency [16]: inactive | Potency [17]: inactive
